PubChem BioAssay (NCI)
The panel holds about 83,000 compounds, 20% with a hit somewhere; the sample as a whole holds those more often.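 Interpretation: 100, growth as untreated; towards 0, rising growth inhibition; 0, no net growth; 0 to -100, cell death. Compounds scoring below 10 were considered active.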 The source made the active and inactive calls.

Key:
Experiment in all cases: NCI-60 one-dose screen, 48 h (100 = growth as untreated, 0 = no growth, -100 = all killed)
Settings in all cases: 10 µM unless noted
T-47D breast = test system: T-47D breast
BT-549 breast = test system: BT-549 breast
MDA-MB-435 melanoma = test system: MDA-MB-435 melanoma
SW-620 colon = test system: SW-620 colon
MCF7 breast = test system: MCF7 breast
HCT-116 colon = test system: HCT-116 colon
HCC-2998 colon = test system: HCC-2998 colon
KM12 colon = test system: KM12 colon

Measured: growth

C=COCCCCCCCCCCCCCCCCCC
inactive: T-47D breast 114% | BT-549 breast 103% | MDA-MB-435 melanoma 114% | SW-620 colon 104% | MCF7 breast 104% | HCT-116 colon 103% | HCC-2998 colon 99.3% | KM12 colon 92.8%

Cc1ccc(Cc2cnc(NC(=O)/C=C/c3cccc(C)c3)s2)cc1
inactive: T-47D breast 39.8% | SW-620 colon 17% | MCF7 breast 14.6% | HCC-2998 colon 12.4% | KM12 colon 16.1%
active: BT-549 breast -5.4% | MDA-MB-435 melanoma -44.7% | HCT-116 colon 2.53%

O=C1/C(=C\C(Cl)=C/c2ccc([N+](=O)[O-])cc2)SC(=S)N1CCc1ccc(O)cc1
active: T-47D breast -36.4% | BT-549 breast -51.8% | MDA-MB-435 melanoma -1.96% | SW-620 colon -30.1% | MCF7 breast -73.4% | HCT-116 colon -77.2% | HCC-2998 colon -92.3% | KM12 colon -50.5%

CCCC1CCCCN1C(=O)OCC(C)C (configuration not stated)
inactive: T-47D breast 104% | BT-549 breast 114% | MDA-MB-435 melanoma 100% | SW-620 colon 98.4% | MCF7 breast 100% | HCT-116 colon 103% | HCC-2998 colon 125% | KM12 colon 105%

Fc1ccc(NCc2nnc(-c3ccc(Cl)cc3)o2)cc1
inactive: T-47D breast 57% | BT-549 breast 77.8% | MDA-MB-435 melanoma 94.8% | SW-620 colon 90.4% | MCF7 breast 55.2% | HCT-116 colon 53.7% | KM12 colon 84.8%

Cc1nn(-c2ccc(Br)cc2)c2nc3[nH]c(=O)[nH]c(=O)c3nc12
inactive: T-47D breast 102% | BT-549 breast 94.2% | MDA-MB-435 melanoma 99.1% | SW-620 colon 103% | MCF7 breast 93.4% | HCT-116 colon 98.3% | KM12 colon 103%

N=C(N)c1ccc(S(N)(=O)=O)cc1
inactive: T-47D breast 101% | BT-549 breast 94.2% | MDA-MB-435 melanoma 98.5% | SW-620 colon 105% | MCF7 breast 99.4% | HCT-116 colon 93.9% | HCC-2998 colon 93.9% | KM12 colon 106%

COc1ccc(-c2nc3ccccn3c2-c2nc3ccc(Cl)cc3[nH]2)cc1
inactive: T-47D breast 75% | BT-549 breast 94.4% | MDA-MB-435 melanoma 86.9% | SW-620 colon 88.4% | MCF7 breast 79.6% | HCT-116 colon 93.5% | KM12 colon 86.4%

Cc1ccc(/C=C(\C#N)c2cc3ccccc3n2C)cc1
active: BT-549 breast 0.46% | MDA-MB-435 melanoma -1.88%
inactive: T-47D breast 54.9% | SW-620 colon 31.8% | MCF7 breast 18.4% | HCT-116 colon 16.2% | KM12 colon 22.3%

COc1ccc(/C=C/C(=O)NCC(C)O)cc1 (configuration not stated)
inactive: T-47D breast 97.2% | BT-549 breast 97.6% | MDA-MB-435 melanoma 104% | SW-620 colon 101% | MCF7 breast 94.9% | HCT-116 colon 91.3% | KM12 colon 99.9%

O=C(N/N=C/c1ccccc1SSc1ccccc1/C=N/NC(=O)c1ccccc1)c1ccccc1
inactive: T-47D breast 43.6% | BT-549 breast 30.1% | MDA-MB-435 melanoma 46.1% | SW-620 colon 41.6% | MCF7 breast 10.1% | HCT-116 colon 24.6% | HCC-2998 colon 55.6% | KM12 colon 36.4%

Oc1ccc(CCC2CCCC(CCc3ccc(OCCF)cc3)N2)cc1 (configuration not stated)
inactive: T-47D breast 72.8% | BT-549 breast 96.4% | MDA-MB-435 melanoma 99.5% | SW-620 colon 112% | MCF7 breast 89% | HCT-116 colon 86% | KM12 colon 104%

CC1(c2ccccc2)OC1C(=O)O (configuration not stated)
inactive: T-47D breast 117% | BT-549 breast 94.9% | MDA-MB-435 melanoma 98.7% | SW-620 colon 102% | MCF7 breast 105% | HCT-116 colon 101% | KM12 colon 105%

COc1cnc2c(c1)C(=O)c1c-2n(CCCNCCN2CCOCC2)c(=O)c2cc([N+](=O)[O-])ccc12
active: SW-620 colon -55.2% | MCF7 breast 3.37% | HCT-116 colon -60.4% | KM12 colon -38.1%
inactive: T-47D breast 15.7% | BT-549 breast 13.4% | MDA-MB-435 melanoma 13.7%

CCN1CCN(C(=O)[C@]23CCC(C)(C)C[C@@H]2C2=CC[C@@H]4[C@@]5(C)C/C(=C/c6cccnc6)C(=O)C(C)(C)[C@@H]5CC[C@@]4(C)[C@]2(C)CC3)CC1
inactive: T-47D breast 20.1% | BT-549 breast 25.7% | MDA-MB-435 melanoma 34.9% | SW-620 colon 27.6% | HCT-116 colon 13.3% | KM12 colon 33.8%
active: MCF7 breast 5.68%

Oc1cccc2ccc(N/N=C/c3cc(CN4CCCCC4)c(O)c4ncccc34)nc12
inactive: T-47D breast 25.3% | BT-549 breast 11.1% | MDA-MB-435 melanoma 20.2% | SW-620 colon 16% | MCF7 breast 10.3%
active: HCT-116 colon 1.57% | KM12 colon 9.18%

Cc1ccc(-c2ccc(Nc3ccccc3)nn2)cc1S(N)(=O)=O
active: MDA-MB-435 melanoma 8.3%
inactive: T-47D breast 84.2% | BT-549 breast 80.6% | SW-620 colon 51.7% | MCF7 breast 78.1% | HCT-116 colon 79% | KM12 colon 39.3%

COC(=O)[C@]12CC[C@@H](C)[C@H](C)[C@@H]1C1=CC[C@@H]3[C@@]4(C)C[C@@H](OC(C)=O)[C@H](O)[C@@](C)(COC(C)=O)[C@@H]4[C@H](O)C[C@@]3(C)[C@]1(C)CC2
active: T-47D breast -66.3% | BT-549 breast -85.8% | MDA-MB-435 melanoma -81.7% | SW-620 colon -80.9% | MCF7 breast -78.7% | HCT-116 colon -69.5% | KM12 colon -75.4%

C[C@H]1[C@@H]2[C@H]3CC[C@@H]4[C@@]5(C)Cc6c([nH]c7ccccc67)C(C)(C)[C@@H]5CC[C@@]4(C)[C@]3(C)CC[C@]23CO[C@]1(C)[C@@H](C(=O)/C=C/c1ccccn1)C3
inactive: T-47D breast 65% | BT-549 breast 87.1% | MDA-MB-435 melanoma 83.8% | SW-620 colon 95.9% | MCF7 breast 69.2% | HCT-116 colon 46.4% | HCC-2998 colon 103% | KM12 colon 93.2%

COc1cc(-c2c(C#N)c(-c3cccs3)nc3c2c(-c2ccccc2)nn3-c2ccccc2)ccc1O
inactive: T-47D breast 56.8% | BT-549 breast 101% | MDA-MB-435 melanoma 74.8% | SW-620 colon 88% | MCF7 breast 76.4% | HCT-116 colon 56.8% | HCC-2998 colon 99.6% | KM12 colon 78.4%

CN1CCN(CCOc2ccc(-c3cnc4c(-c5ccccc5F)cnn4c3)cc2)CC1
active: MDA-MB-435 melanoma -29.2% | SW-620 colon -73.8% | HCT-116 colon 3.73% | KM12 colon 9.44%
inactive: T-47D breast 23% | BT-549 breast 69.9% | MCF7 breast 19.2%

Cn1cc(-c2nc(-c3c[nH]c4ncccc34)cs2)c2ccccc21
inactive: T-47D breast 29.1% | BT-549 breast 82.9% | MDA-MB-435 melanoma 36.5% | SW-620 colon 95.8% | MCF7 breast 10.5% | HCT-116 colon 76.9% | KM12 colon 12.9%

CC(C)=CCC/C(C)=C/CC/C(C)=C/CC/C(C)=C/CSC[C@H](NC(=O)CCCCCN1CCN(C)CC1)C(=O)NC1CCCCC1
active: SW-620 colon -12.9% | HCT-116 colon 6.51%
inactive: T-47D breast 58.3% | BT-549 breast 102% | MDA-MB-435 melanoma 48.5% | MCF7 breast 17% | KM12 colon 81.7%

COc1ccc(-c2n/c(=C\c3c(O)[nH]c4ccc(OC)cc34)cc3c2=Nc2ccccc2-3)cc1
active: BT-549 breast -20.1% | MDA-MB-435 melanoma 3.6% | SW-620 colon 0.413% | MCF7 breast -22.7% | HCT-116 colon -72.6% | KM12 colon 8.66%
inactive: T-47D breast 93%

N=c1c(S(=O)(=O)c2ccccc2)cc2c(=O)n3ccccc3nc2n1C1CCCC1
inactive: T-47D breast 79.8% | BT-549 breast 89.3% | MDA-MB-435 melanoma 108% | SW-620 colon 99.3% | MCF7 breast 93.8% | HCT-116 colon 91.5% | KM12 colon 98.5%

COc1ccc2c3c(c4ccccc4cc13)C(=O)N(CCN(C)CCN)C2=O
active: T-47D breast 6.79% | MDA-MB-435 melanoma -92.6% | SW-620 colon -66.5% | MCF7 breast -88.2% | HCT-116 colon -94.8% | KM12 colon -68.6%
inactive: BT-549 breast 26.1%

Cc1nnc2nc(N)[nH]n2c1=O
inactive: T-47D breast 96.1% | BT-549 breast 99.6% | MDA-MB-435 melanoma 113% | SW-620 colon 107% | MCF7 breast 97.9% | HCT-116 colon 101% | KM12 colon 96%

Cc1ccc2[nH]cc(-c3nc(-c4cn(C)c5ncccc45)cs3)c2c1
inactive: T-47D breast 41.5% | BT-549 breast 82.9% | MDA-MB-435 melanoma 79.3% | SW-620 colon 109% | MCF7 breast 55.1% | HCT-116 colon 74.9% | HCC-2998 colon 88.8% | KM12 colon 77.9%

Cc1cc(N2CCCC2)nc(N(CCNc2ccnc3cc(Cl)ccc23)Cc2ccco2)n1
inactive: T-47D breast 12.4% | BT-549 breast 22.3% | MDA-MB-435 melanoma 44% | SW-620 colon 25.5% | MCF7 breast 17.9% | KM12 colon 50%
active: HCT-116 colon -50.9%
